According to PubChem BioAssay (NCATS):
Records with an inconclusive call do not appear. The source made the active and inactive calls. Unless noted, calls come from the whole dose curve; as a rule, active = well fitted curve in the direction sought with a large enough effect; inconclusive = small, poorly fitted or top-dose-only effect, or another doubt; inactive = no such curve, though single readings can be large; an effect the other way counts as inactive or inconclusive.

Legend:
[1] = target: Cytochrome P450 1A2 (Homo sapiens) (UniProt P05177); assay: p450-cyp1a2 (AID 410; calls by dose curve; note: potency is the fitted concentration of half-maximal effect;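 for activity change, negative = inhibition: -100% = full effect of reference inhibitor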)
In short: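 Luminescent demethylation readout: Luciferin-ME (100uM, equal to Km) turned over by 20nM CYP1A2 for 60 min at room temperature after NADPH regeneration addition, following 10 min compound preincubation. Normalization used 57 uM furafylline as full inhibition.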

[2] = target: Glucocorticoid receptor (Homo sapiens) (UniProt P04150); assay: GR-GFP Redistribution (AID 450;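 active = compounds whose dose series gives a full or clear partial fitted curve of increased nuclear translocation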; note: potency is the fitted concentration of half-maximal effect); conditions: U2OS GR-GFP nuclear translocation, laser cytometry, 2 h
[3] = target: Glucocorticoid receptor (Homo sapiens) (UniProt P04150); assay: GR-EFC Redistribution (AID 451; calls by dose curve; note: potency is the fitted concentration of half-maximal effect); conditions: CHO-K1 GR-EFC translocation, beta-gal luminescence, 2 h
In short: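 Translocation of GR-ED fusion to nuclear EA restores b-gal, read by luminescence after 1 h room-temperature detection. Engineered CHO-K1 biosensor cells, 1,000/well, exposed 2 h at 37 C to titrations up to 46 uM final.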

[4] = target: Mitogen-activated protein kinase 10 (Mus musculus) (UniProt Q61831); assay: JNK3 AlphaScreen Assay (AID 530; active = well fitted curve in either direction with a large enough effect, not every such curve was filed as active;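 note: kinase came from lysate of stimulated human HepG2 cells; signal reports phosphorylation of biotinylated GST-cJun 1-79 at Ser73 with 10 µM ATP; % is set by controls: 0 for no effect and ±100 for the full control effect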)
In short: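 qHTS titrations with 15 min compound pre-incubation before adding ATP (10 uM final). Read-out: AlphaScreen of Ser73-phosphorylated biotin-GST-cJun using HepG2 lysate JNK3 activated by IL-1β and TNFα.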

[5] = target: 3',5'-cyclic-AMP phosphodiesterase 4B (Homo sapiens) (UniProt Q07343); assay: qHTS Assay for Inhibitors of PDE-IV (AID 607; active = well fitted activation curve with a large enough effect in the main read-out, with a control signal flat, not every such curve was filed as active; note: % of control where 0% means no effect)
In short: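 ACTOne HEK293 cells carry a modified cAMP-gated CNG channel and express endogenous PDE4; plated 1000 cells/well, compounds up to 22.9 uM final. Membrane-potential dye fluorescence (ex 535/em 590) was read; parental cells received 10 uM forskolin + 100 uM RO 20-1724.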

[6] = target: Cytochrome P450 2C9 (Homo sapiens) (UniProt P11712); assay: qHTS Assay for Inhibitors and Substrates of Cytochrome P450 2C9 (AID 883); note: potency is the fitted concentration of half-maximal effect; nearly all actives have a fitted effect of over 60% in size
In short: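 Inhibition of CYP2C9 is scored as loss of luminescence, with 57uM sulphaphenazole defining 100% inhibition. Substrate Luciferin-H is used at 100uM, equal to its KM; enzyme at 10nM in 25mM KPO4, 60 min at 37C with NADPH regeneration.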

[7] = target: Cytochrome P450 3A4 (Homo sapiens) (UniProt P08684); assay: qHTS Assay for Activators of Cytochrome P450 3A4 (AID 885); note: nearly all actives have a fitted effect of over 65% in size
In short: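 CYP3A4 activity: Luciferin-PPXE O-dealkylation, 25uM substrate, 200mM KPO4, RT throughout. Read-out is luciferase luminescence; higher values reflect activation.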

[8] = target: Cytochrome P450 2C19 (Homo sapiens) (UniProt P33261); assay: qHTS Assay for Inhibitors and Substrates of Cytochrome P450 2C19 (AID 899); note: potency is the fitted concentration of half-maximal effect; nearly all actives have a fitted effect of over 60% in size
In short: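 5nM enzyme + 10uM Luciferin-H EGE (=KM), 50mM KPO4; cpd pin-transferred, 10 min 37C; NADPH regen, 60 min 37C; stopped w/ luciferin detection reagent, 20 min; luminescence. Normalized to 57uM ketoconazole (AC100).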

[9] = target: DNA dC->dU-editing enzyme APOBEC-3G (Homo sapiens) (UniProt Q9HC16); assay: qHTS for inhibitors of Vif-A3G interactions: Validation (AID 588379); note: 0% is about no effect
In short: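 Yellow fluorescence (Ex 488, Em 500-530) of Vif-coexpressing HeLa A3G-eYFP cells, scanned by Acumen cytometer, reports blocked A3G degradation. Cells plated at 700/well overnight at 37 deg C before compound addition, then a further overnight compound incubation at 37 deg C.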

[10] = tested on: Zika virus NS2B-NS3 protease; assay: Primary screen GU AMC qHTS for Zika virus inhibitors (AID 1347154);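 note: 0% = no-inhibitor control and -100% = no-enzyme control; nearly all actives have a fitted effect of over 70% in size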
In short: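 Fluorogenic AMC-substrate cleavage by noncovalent NS2B-NS3 protease complex (25 nM, pH 8.0 Tris buffer with Tween 20) followed for 15 minutes at room temperature (~20% conversion). Percent inhibition from ex340/em450 signal change, fitted by 4-parameter Hill equation.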

[11] = AP1 Signaling Pathway (AID 357; active = well fitted curve in either direction with a large enough effect, not every such curve was filed as active;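 note: ME-180 reporter cells stimulated with EGF at its EC50 level; % is set by controls: 0 for no effect and ±100 for the full control effect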); conditions: ME-180 AP-1-bla reporter, EGF-induced, beta-lactamase ratio, 5 h; at 38 µM (top of the series)
In short: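 A ratiometric CCF4 readout (405 nm excitation; 460 and 530 nm emission) quantified AP-1-driven beta-lactamase in ME-180 cells after 5 h with compound and EC50 EGF; AC50 values were derived for activators and inhibitors.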

[12] = NFAT Signaling Pathway (AID 444; active = well fitted curve in either direction with a large enough effect, not every such curve was filed as active;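 note: carbachol stimulus at about its EC50 of 1 µM final; % is set by controls: 0 for no effect and ±100 for the full control effect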); conditions: Jurkat NFAT-bla M1, carbachol, beta-lactamase ratio, 5 h; at 38 µM (top of the series)
In short: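 Read-out: CCF4 FRET ratio (460 nm/530 nm) after 1 h RT dye loading, used for %activity and AC50 from titration series. Cells: Jurkat NFAT-β-lactamase/M1 line, treated with compound plus 1 uM carbachol for 5 h, 37 °C.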

[13] = Stat Signaling Pathway (AID 446; active = well fitted curve in either direction with a large enough effect, not every such curve was filed as active;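 note: ME-180 cervical cancer cells given 40 pM IL-6 alongside compound; SIE-controlled beta-lactamase reporter measured as 460/530 nm FRET emission ratio; % is set by controls: 0 for no effect and ±100 for the full control effect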); conditions: ME-180 (cervical carcinoma) SIE beta-lactamase reporter, IL-6 stimulated, 5 h; at 38 µM (top of the series)
In short: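 Compound effects on IL-6-induced STAT reporter activity were measured in ME-180 cells. After overnight culture, cells were co-treated with 40 pM IL-6 for 5 hrs before beta-lactamase substrate loading at room temperature.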

[14] = target: Guanine nucleotide-binding protein G(i) subunit alpha-1 (Homo sapiens) (UniProt P63096); assay: qHTS Assay for Inhibitors of RGS12 GoLoco Motif Activity (Green Fluorophore) (AID 879);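 note: 0% = labeled peptide with Gαi1 and full inhibition = labeled peptide alone without protein; negative values mean loss of peptide binding seen as reduced polarization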
In short: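 A drop in FITC polarization marked displacement of the FITC-tagged RGS12 GoLoco peptide (10 nM) from Gαi1 (50 nM). Compounds were incubated 10 min at room temperature in Tris pH 7.5 buffer containing 150 mM NaCl, 0.1 mM GDP and 0.05% NP40; unlabeled peptide titration served as control.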

[15] = qHTS Assay for Identification of Small Molecule Agonists for Thrombopoietin (TPO) Signaling Pathway (AID 917); note: % is set by controls: 0 for no effect and ±100 for the full control effect
In short: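 Cell-based luciferase reporter screen. Mouse Ba/F3 line stably expressing human TPO receptor; IL-3 removed overnight before plating. Co-treatment with compound and EC50 TPO (26 pM), 24 hrs at 37 C, then luminescence.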

[16] = target: Pyruvate kinase PKM (Homo sapiens) (UniProt P14618); assay: qHTS Assay for Activators of Human Muscle Pyruvate Kinase (AID 954; active = well fitted curve in the direction sought with a large enough effect, not every such curve was filed as active;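 note: 0% = uninhibited enzyme and -100% = no enzyme or full thiadiazolimine inhibition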)
In short: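 A coupled luminescent readout tracked ATP made from ADP by purified PKM2. Final conditions included 0.1 nM enzyme, PEP and ADP at 0.5 and 0.1 mM, pH 7.2 imidazole buffer with BSA, and a one-hour room-temperature reaction.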

[17] = target: Alpha-galactosidase A (Homo sapiens) (UniProt P06280); assay: Counterscreen for Glucocerebrosidase Inhibitors: qHTS Assay for Human alpha-Galactosidase at pH 4.5 (AID 992); note: 0% is about no effect
In short: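 Citrate buffer pH 4.5, Tween-20 0.005%. Enzyme 2 nM, substrate 80 uM, 20 min RT. Stop pH 10. Fluorescence Ex 365/Em 440. AC50 by Hill fit.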

[18] = target: alpha-glucosidase (Oryza sativa, rice) (UniProt Q653V4); assay: Counterscreen for Glucocerebrosidase Inhibitors: qHTS Assay for Rice alpha-Glucosidase at pH 5.0 (AID 997);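 note: 0% = full activity with enzyme and -100% = basal without enzyme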
In short: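 Endpoint fluorogenic assay at pH 5.0: compounds (0.7 nM to 77 uM) titrated against 4 nM rice enzyme and 400 uM 4-MU-alpha-glucoside for 20 min at room temperature; NaOH/glycine stop, read ex 365/em 440 nm, Hill-fitted AC50.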

[19] = target: Ubiquitin carboxyl-terminal hydrolase 1 (Homo sapiens) (UniProt O94782); assay: Inhibitors of USP1/UAF1: Pilot qHTS (AID 504865);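 note: rhodamine fluorescence freed from ubiquitin-rhodamine substrate followed over time; top concentration of the series differs between compounds; % is set by controls: 0 for no effect and ±100 for the full control effect; nearly all actives have a fitted effect of over 35% in size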
In short: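 In 50mM HEPES pH 7.8 containing 0.5mM EDTA, 1mM TCEP, 0.1 mg/ml BSA and 0.01% Tween-20, 1nM USP1/UAF1 is exposed to compound for 15 min, then Ub-Rho (150nM final) is added and fluorescence is read over time.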

[20] = target: Cytochrome P450 3A4 (Homo sapiens) (UniProt P08684); assay: qHTS Assay for Inhibitors and Substrates of Cytochrome P450 3A4 (AID 884); note: % is set by controls: 0 for no effect and ±100 for the full control effect; nearly all actives have a fitted effect of over 50% in size
In short: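 Luminescent readout of luciferin produced by CYP3A4 (20 nM) dealkylation of Luciferin-PPXE, 25 uM (its KM). NADPH-driven reaction ran 60 min at RT after 10 min compound preincubation; data scaled to 57 uM ketoconazole as 100% inhibition.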

[21] = NCATS anti-infectives library activity on HEK293 viability as a counter-qHTS vs the C. elegans viability qHTS (AID 1745854); note: % is set by controls: 0 for no effect and ±100 for the full control effect
In short: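 Cytotoxicity counter-screen to a worm viability qHTS: CellTiter-Glo luminescence read 10 min after reagent addition. Compounds (final up to 41.7 uM, a 1:5 dilution series) incubated 24 hr at 37C with 1,500 HEK293 cells per well; digitonin control.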

[22] = target: Rap guanine nucleotide exchange factor 3 (Homo sapiens) (UniProt O95398); assay: Confirmatory qHTS for antagonist of cAMP-regulated guanine nucleotide exchange factor 3 (EPAC1) (AID 1645880);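 note: plate controls were DMSO only for no effect and full effect of the ATA control for full effect; nearly all actives have a fitted effect of over 55% in size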
In short: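 Released BODIPY-GDP fluoresces less than Rap1-bound BODIPY-GDP; the signal is followed at 480/540 nm at 5-min intervals over 30 min, after 5 min at room temperature. Reactions contain 100 nM EPAC1, 250 nM RAP1B-BODIPY-GDP and 50 uM GDP; results are normalized to ATA and DMSO.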

[23] = target: Rap guanine nucleotide exchange factor 3 (Homo sapiens) (UniProt O95398); assay: Confirmatory qHTS for agonist of cAMP-regulated guanine nucleotide exchange factor 3 (EPAC1) (AID 1645881);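 note: EPAC1 catalysed release of BODIPY-GDP from Rap1B seen as fluorescence loss; 100% = effect of cAMP agonist control; nearly all actives have a fitted effect of over 75% in size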
[24] = target: Rap guanine nucleotide exchange factor 4 (Homo sapiens) (UniProt Q8WZA2); assay: Confirmatory qHTS for agonist of cAMP-regulated guanine nucleotide exchange factor 4 (EPAC2) (AID 1645884);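 note: nucleotide exchange releases bodipy-GDP from Rap1 and this lowers its fluorescence; % is set by controls: 0 for no effect and ±100 for the full control effect; nearly all actives have a fitted effect of over 65% in size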
[25] = target: Rap guanine nucleotide exchange factor 4 (Homo sapiens) (UniProt Q8WZA2); assay: Confirmatory qHTS for antagonist of cAMP-regulated guanine nucleotide exchange factor 4 (EPAC2) (AID 1645885); note: % is set by controls: 0 for no effect and ±100 for the full control effect; nearly all actives have a fitted effect of over 25% in size

Chain of Glucocorticoid receptor (Homo sapiens) (P04150 whole entry, looked up, the tested form may be a part): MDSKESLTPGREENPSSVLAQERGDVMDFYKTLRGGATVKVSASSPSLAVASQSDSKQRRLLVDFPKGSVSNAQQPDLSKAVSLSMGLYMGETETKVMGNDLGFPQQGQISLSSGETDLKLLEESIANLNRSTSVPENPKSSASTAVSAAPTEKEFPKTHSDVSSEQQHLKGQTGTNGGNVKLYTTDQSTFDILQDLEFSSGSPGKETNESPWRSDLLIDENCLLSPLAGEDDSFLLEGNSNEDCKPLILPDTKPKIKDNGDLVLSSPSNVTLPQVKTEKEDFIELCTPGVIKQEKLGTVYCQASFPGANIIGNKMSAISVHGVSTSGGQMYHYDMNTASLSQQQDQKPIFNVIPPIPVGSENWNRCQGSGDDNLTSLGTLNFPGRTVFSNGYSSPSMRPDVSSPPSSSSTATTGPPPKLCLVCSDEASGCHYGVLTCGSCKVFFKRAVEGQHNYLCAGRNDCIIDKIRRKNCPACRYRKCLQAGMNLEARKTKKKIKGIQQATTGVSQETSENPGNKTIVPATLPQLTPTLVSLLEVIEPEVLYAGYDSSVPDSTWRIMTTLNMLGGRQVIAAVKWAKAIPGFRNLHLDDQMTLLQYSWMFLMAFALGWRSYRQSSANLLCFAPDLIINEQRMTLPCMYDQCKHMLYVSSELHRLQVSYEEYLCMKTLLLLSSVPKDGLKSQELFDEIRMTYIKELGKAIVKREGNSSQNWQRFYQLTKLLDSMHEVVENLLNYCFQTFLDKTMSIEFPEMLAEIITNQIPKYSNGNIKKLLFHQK
Chain of Cytochrome P450 1A2 (Homo sapiens) (P05177 whole entry, looked up): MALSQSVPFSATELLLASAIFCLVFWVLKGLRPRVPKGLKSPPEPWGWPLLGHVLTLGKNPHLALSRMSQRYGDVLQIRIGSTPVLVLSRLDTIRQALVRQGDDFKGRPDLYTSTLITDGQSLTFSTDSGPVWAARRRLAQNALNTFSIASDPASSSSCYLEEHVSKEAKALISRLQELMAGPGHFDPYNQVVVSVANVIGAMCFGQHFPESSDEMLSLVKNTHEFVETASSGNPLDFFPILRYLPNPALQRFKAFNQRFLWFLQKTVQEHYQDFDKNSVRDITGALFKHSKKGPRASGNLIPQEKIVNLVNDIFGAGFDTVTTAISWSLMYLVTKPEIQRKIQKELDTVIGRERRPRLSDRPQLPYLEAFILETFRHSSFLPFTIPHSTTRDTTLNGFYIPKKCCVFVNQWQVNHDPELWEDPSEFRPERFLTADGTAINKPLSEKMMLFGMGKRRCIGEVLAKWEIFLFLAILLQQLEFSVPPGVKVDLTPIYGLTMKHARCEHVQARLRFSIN
Chain of DNA dC->dU-editing enzyme APOBEC-3G (Homo sapiens) (Q9HC16 whole entry, looked up): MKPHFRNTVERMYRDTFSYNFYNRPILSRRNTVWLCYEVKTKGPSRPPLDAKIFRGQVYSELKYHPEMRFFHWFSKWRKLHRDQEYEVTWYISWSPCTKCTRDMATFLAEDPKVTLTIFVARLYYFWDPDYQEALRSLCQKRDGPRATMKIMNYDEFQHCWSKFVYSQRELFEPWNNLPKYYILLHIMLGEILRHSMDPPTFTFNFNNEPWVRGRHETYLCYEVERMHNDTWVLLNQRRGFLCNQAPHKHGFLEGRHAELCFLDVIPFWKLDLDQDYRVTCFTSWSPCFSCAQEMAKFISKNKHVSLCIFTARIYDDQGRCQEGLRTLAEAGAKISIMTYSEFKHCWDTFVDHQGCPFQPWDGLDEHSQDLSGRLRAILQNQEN
Chain of Rap guanine nucleotide exchange factor 4 (Homo sapiens) (Q8WZA2 whole entry, looked up): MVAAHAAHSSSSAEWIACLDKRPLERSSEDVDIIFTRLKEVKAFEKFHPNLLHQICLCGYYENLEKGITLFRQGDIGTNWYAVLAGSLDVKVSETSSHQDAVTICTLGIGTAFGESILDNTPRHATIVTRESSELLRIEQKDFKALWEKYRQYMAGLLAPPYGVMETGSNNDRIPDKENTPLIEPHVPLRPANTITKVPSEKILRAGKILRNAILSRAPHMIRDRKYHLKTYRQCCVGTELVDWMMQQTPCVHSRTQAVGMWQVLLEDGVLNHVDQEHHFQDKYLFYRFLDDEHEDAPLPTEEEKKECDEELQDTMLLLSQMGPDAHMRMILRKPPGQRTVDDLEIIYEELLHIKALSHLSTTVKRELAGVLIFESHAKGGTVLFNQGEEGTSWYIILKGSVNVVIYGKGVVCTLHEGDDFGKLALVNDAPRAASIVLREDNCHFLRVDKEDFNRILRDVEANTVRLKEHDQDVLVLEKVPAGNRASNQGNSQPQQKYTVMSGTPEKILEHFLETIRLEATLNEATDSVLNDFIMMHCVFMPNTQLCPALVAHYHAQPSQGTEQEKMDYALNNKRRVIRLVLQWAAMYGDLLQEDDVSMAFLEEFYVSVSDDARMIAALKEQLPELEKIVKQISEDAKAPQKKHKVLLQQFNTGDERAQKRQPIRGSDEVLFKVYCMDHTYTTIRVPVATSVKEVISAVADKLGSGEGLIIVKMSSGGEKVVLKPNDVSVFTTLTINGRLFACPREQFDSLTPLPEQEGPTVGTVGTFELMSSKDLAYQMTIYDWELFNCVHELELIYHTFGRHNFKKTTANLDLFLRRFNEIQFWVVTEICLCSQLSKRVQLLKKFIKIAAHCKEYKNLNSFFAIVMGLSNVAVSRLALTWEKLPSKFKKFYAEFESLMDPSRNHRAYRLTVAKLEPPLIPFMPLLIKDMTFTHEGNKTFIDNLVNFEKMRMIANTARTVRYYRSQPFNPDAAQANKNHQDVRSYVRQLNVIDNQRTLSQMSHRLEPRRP
Chain of Rap guanine nucleotide exchange factor 3 (Homo sapiens) (O95398 whole entry, looked up): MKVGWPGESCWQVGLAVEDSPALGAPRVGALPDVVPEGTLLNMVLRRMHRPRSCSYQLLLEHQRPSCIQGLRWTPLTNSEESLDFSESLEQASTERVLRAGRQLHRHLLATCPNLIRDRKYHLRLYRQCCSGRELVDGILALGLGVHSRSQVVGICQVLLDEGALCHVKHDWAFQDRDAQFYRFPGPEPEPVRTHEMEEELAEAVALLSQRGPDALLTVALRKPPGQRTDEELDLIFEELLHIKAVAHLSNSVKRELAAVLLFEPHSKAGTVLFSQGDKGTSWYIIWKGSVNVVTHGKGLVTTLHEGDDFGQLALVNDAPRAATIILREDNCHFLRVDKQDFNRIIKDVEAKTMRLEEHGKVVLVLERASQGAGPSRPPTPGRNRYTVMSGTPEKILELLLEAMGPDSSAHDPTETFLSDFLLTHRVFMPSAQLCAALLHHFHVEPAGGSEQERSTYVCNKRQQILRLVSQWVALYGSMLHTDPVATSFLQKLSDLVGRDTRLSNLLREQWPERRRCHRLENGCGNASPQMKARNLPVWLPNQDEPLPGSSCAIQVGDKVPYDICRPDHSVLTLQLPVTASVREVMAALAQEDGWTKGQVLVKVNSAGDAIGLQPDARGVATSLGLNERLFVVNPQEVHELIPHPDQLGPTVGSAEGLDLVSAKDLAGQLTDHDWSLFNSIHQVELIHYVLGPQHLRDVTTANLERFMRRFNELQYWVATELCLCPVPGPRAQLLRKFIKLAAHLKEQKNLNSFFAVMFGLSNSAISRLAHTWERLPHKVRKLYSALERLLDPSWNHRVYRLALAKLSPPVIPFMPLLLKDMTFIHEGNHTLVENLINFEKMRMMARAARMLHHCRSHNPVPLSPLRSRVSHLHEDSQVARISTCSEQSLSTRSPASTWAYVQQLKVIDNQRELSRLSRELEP
Chain of 3',5'-cyclic-AMP phosphodiesterase 4B (Homo sapiens) (Q07343 whole entry, looked up): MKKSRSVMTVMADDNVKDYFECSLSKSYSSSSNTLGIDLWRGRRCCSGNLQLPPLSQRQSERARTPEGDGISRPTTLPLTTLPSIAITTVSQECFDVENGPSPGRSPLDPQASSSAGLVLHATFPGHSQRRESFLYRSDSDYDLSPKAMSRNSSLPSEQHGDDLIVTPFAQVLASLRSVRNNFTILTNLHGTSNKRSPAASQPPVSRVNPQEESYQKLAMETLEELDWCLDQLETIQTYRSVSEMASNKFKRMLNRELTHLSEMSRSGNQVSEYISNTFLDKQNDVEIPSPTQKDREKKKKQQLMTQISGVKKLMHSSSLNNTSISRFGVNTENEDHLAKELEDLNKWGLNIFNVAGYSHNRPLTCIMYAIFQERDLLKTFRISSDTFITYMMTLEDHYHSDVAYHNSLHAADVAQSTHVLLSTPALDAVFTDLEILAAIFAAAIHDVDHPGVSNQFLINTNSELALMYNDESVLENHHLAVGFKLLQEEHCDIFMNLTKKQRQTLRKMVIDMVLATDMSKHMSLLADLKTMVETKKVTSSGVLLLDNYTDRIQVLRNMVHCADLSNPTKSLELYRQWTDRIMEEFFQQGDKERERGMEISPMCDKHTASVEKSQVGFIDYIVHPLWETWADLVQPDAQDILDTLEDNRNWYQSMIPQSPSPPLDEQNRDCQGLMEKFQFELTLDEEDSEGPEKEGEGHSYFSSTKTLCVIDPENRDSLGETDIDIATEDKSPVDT
Chain of Cytochrome P450 3A4 (Homo sapiens) (P08684 whole entry, looked up): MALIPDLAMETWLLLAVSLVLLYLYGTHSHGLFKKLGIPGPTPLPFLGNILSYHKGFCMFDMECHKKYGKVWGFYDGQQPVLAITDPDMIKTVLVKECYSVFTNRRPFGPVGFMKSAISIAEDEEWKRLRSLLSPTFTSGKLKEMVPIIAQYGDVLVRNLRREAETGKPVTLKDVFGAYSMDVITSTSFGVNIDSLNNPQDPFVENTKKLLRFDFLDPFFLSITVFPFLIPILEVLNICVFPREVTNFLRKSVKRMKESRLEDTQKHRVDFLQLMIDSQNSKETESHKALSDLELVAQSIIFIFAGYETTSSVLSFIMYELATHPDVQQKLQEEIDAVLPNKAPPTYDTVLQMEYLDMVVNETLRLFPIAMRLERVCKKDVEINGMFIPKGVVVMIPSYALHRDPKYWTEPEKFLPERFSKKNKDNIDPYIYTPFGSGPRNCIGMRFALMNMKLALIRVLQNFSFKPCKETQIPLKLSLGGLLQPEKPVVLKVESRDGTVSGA

CN(CCc1ccc(Cl)c(Cl)c1)C[C@@H](O)COc1ccc(NS(C)(=O)=O)cc1
inactive: Potency [2] > 46 µM | Potency [3] > 46 µM | Potency [4] | Potency [5] | Potency [7] | Potency [9] | Potency [10]
active: Potency [1] 15.8 µM | Potency [6] 2.51 µM | Potency [8] 2 µM

O=C(NC[C@H]1CCCCN1)c1cc(OCC(F)(F)F)ccc1OCC(F)(F)F
inactive: activity change, negative = inhibition [11] 4.16% | activity change, negative = inhibition [12] -11% | activity, negative = inhibition [13] -13.8% | Potency [4] | outcome [14] | Potency [15] | outcome [16] | outcome [17] | outcome [18] | Potency [9] | Potency [10]

CC(C)NC[C@@H](O)COc1ccccc1-n1cccc1
active: Potency [1] 3.98 µM
inactive: Potency [2] > 46 µM | Potency [3] > 46 µM | Potency [19] | Potency [9] | Potency [10]

O=c1[nH]cnc2ccccc12
inactive: Potency [20] | Potency [10] | outcome [21]

CN1[C@@H]2CC(OC(=O)[C@H](CO)c3ccccc3)C[C@@H]1[C@H]1O[C@H]12 (stereo partly drawn)
inactive: Potency [10] | Potency [22] | outcome [23] | outcome [24] | Potency [25]

OC[C@@H]1O[C@@H](n2cnc3c(NC4CCCC4)ncnc32)[C@H](O)[C@H]1O
inactive: Potency [1] | Potency [2] > 46 µM | Potency [3] > 46 µM | Potency [4] | Potency [5] | Potency [19] | Potency [9] | Potency [10]
